Screening results from PubChem.
The entries come from a sample that favours hits as a whole.
Cruzain noTriton – qHTS Assay for Promiscuous and Specific Inhibitors of Cruzain (without detergent) | Cruzipain (Trypanosoma cruzi), P25779 | purified cruzain, Z-FR-AMC fluorescence, no detergent | Potency, µM, for inactives: max response, negative = inhibition, actives largely listed as inhibitors | hit rate 2.3% among 200,000 | AID 1476, 2009;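 also: plate controls were enzyme without inhibitor for no effect and buffer without enzyme for full effect; nearly all actives have a fitted effect of over 40% in size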
Target sequence (P25779 123-467 limits assumed): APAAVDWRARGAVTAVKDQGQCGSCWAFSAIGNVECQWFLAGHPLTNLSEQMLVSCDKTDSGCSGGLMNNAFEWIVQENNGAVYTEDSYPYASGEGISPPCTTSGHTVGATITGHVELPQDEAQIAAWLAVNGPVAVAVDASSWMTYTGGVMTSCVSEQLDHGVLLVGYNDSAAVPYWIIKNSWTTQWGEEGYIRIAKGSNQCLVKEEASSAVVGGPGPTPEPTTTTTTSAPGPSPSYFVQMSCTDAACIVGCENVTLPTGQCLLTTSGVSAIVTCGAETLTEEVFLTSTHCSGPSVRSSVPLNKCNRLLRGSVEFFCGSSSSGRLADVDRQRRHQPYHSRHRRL
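Detergent-free condition (0.00005% Triton X-100) in acetate buffer pH 5.5 with DTT. 1.5 nM enzyme and compound were pre-mixed 15 min, then 2 uM Z-FR-AMC substrate added; reaction progress from fluorescence change between first and third reads (60 s).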
Cruzain Triton – qHTS Assay for Promiscuous and Specific Inhibitors of Cruzain (with detergent); Potency, µM, for inactives: max response, negative = inhibition, most hits filed as inhibitors; Cruzipain (Trypanosoma cruzi), P25779; purified cruzain, Z-FR-AMC fluorescence, 0.01% Triton; AID 1478, 2009; hit rate 0.43% among 200,000;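 also: plate controls were neutral wells for no effect and buffer without enzyme for full effect; nearly all actives have a fitted effect of over 40% in size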
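Detergent-containing run (0.01% Triton X-100) in acetate buffer pH 5.5 with 5 mM DTT: enzyme at 1.5 nM final, 15 min compound preincubation at room temperature, then 2 uM Z-FR-AMC substrate. Activity taken as 60 s fluorescence increase at 360/450 nm.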
FBPA Giardia inh – qHTS Assay for Inhibitors of Fructose-1,6-bisphosphate Aldolase from Giardia Lamblia | A8B2U2 | purified Giardia FBPA | Potency, µM (titrated, usually from 59.6 µM), without a hit: at the highest dose activity, negative = inhibition, hits mostly inhibitors | hit rate 0.71% among 290,000 | AID 2451, 2010; also: nearly all actives have a fitted effect of over 55% in size
Target sequence (A8B2U2 whole entry, looked up): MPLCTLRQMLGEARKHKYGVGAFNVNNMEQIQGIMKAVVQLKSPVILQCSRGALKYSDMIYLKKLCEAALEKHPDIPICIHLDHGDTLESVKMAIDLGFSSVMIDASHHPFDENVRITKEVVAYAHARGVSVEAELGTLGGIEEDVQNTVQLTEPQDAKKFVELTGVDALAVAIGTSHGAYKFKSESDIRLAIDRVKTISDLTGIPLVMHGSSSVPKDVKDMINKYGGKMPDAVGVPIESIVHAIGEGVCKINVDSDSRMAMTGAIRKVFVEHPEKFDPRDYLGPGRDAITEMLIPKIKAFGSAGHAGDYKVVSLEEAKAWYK
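Giardia FBPA (40 nM reagent) was preincubated 10 min at RT with compound (up to 57.5 uM final), then substrate plus GAPDH/TPI/NAD/arsenate coupling system with diaphorase/resazurin was added; resorufin fluorescence (525/598 nm) was read after 20 min.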
Starred values were filed as active, the others as inactive; ? = inconclusive; . = no result shown; [ ] = another dose, or the depositor's remark. Calls follow the shape of the dose curve; as a rule, active = well fitted curve in the direction sought with a large enough effect; inconclusive = small, poorly fitted or top-dose-only effect, or another doubt; inactive = no such curve, though single readings can be large; an effect the other way counts as inactive or inconclusive. Unless noted, % is scaled to controls: 0 for no effect and ±100 for the full control effect; potency is read from the fitted curve at half-maximal effect.

SMILES	Cruzain noTriton	Cruzain Triton	FBPA Giardia inh
CC[C@H](CN(C)C)C(=O)c1ccco1	3.6%	3.6%	.
Cc1cc(C)c(NC(=O)c2cc3c(=O)n4ccccc4nc3n2C)c(C)c1	-4.5%	-1.2%	.
C[C@H](CCC(=O)NCC(=O)O)[C@H]1CC[C@H]2[C@@H]3[C@H](O)C[C@@H]4C[C@H](O)CC[C@]4(C)[C@H]3C[C@H](O)[C@]12C	.	.	21.2%
O=C(O)c1ccc(N2C(=O)CC(SC(=Nc3ccccc3)Nc3ccccc3)C2=O)cc1 (stereo not given)	-2.3%	-2.3%	-4.1%
CC(=O)OC[C@@H]1O[C@H](C/C=N\O[C@@H](C)c2cn([C@H](CO)Cc3ccccc3)nn2)C=C[C@@H]1OC(C)=O	.	.	1.9%[12.9 µM]
COc1ccc(-c2nc(-c3ccncc3)no2)cc1	.	.	11.2%
CCc1cccc(CC)c1NC(=O)c1ccc2c(c1)CCN2S(=O)(=O)c1ccccc1	-2.8%	-1.9%	.
O=C(CCCCn1c(=O)c2ccccc2n(Cc2cccc(F)c2)c1=O)NCCc1ccccc1	-8.7%	-2.8%	.
COc1ccc(C(=O)n2nc(-c3ccco3)nc2NCc2cccs2)cc1OC	18.1%	-8.3%	.
CCN(CC)c1ccc(-c2nn3c(-c4n[nH]c5c4CCC5)nnc3s2)cc1	0.5%	-1.5%	-1.5%
O=S(=O)(O)C(c1ccccc1)[C@@H](O)c1ccccc1 (stereo not given in full)	4.8%	-1.0%	.
CCOc1ccc(-n2c(SCC(=O)Nc3cc(OC)c([N+](=O)[O-])cc3C)nc3ccccc32)cc1	7.94µM*	-2.5%	1.1%
Cc1[nH][nH]c(=O)c1C(c1ccc(-c2ccc(Cl)c(C(=O)O)c2)o1)c1c(C)[nH][nH]c1=O	.	.	7.06µM*
O=C1c2ccccc2-c2ccc(N=[N+]([O-])c3ccc4c(c3)C(=O)c3ccccc3-4)cc21	1.5%	0.4%	.
Cc1cc(C)n(C(C[N+](=O)[O-])c2ccc(Cl)cc2)n1 (stereo not given)	20µM*	-5.3%	?
CCOc1ccc(C2C(C#N)=C(N)SC(N)=C2C#N)cc1OCC	-0.5%	-11.4%	-25.9%
COc1ccc(Cl)cc1NC(=O)C/C(C)=N/NC(=O)c1ccccc1Cl	.	.	0.8%
O=C(c1cccc(C(=O)N2CCN(c3ncccn3)CC2)c1)N1CCN(c2ncccn2)CC1	-6.6%	5.7%	-1.1%
O=C(NCc1ccc(Cl)cc1)c1cc2ccccc2o1	-6.2%	-6.1%	.
CC(=O)c1ccc(NC(=O)c2ccc(-c3nc(COc4ccc(C)cc4)c(C)o3)cc2)cc1	1µM*	-2.9%	.
NC(N)=NC[C@H](N)C(=O)O	-5.9%	0.9%	.
COc1cccc(OCCSc2nnc3sc4ccccc4n23)c1	-14.3%	-5.5%	15.8µM*
O=C(NCc1ccccc1)c1ccc2nccnc2c1	9.6%	1.3%	0.2%
CCCCc1ccc(-c2c(C#N)c(N)nc3c2CCCC3)s1	25.1µM*	5.2%	0.5%
NCC(=O)NC1(C(=O)O)CCCC1	1.1%	3.4%	.
SMILES	Cruzain noTriton	Cruzain Triton	FBPA Giardia inh
Cc1ccc(C)c(NC(=O)c2cc(-c3ccccc3O)n[nH]2)c1	.	.	10.4%
CC1(C)OC(=O)C(=Cc2ccc(-c3ccc(Cl)c(C(=O)O)c3)o2)C(=O)O1	.	.	-16.0%
O=C(O)c1cc2cc(Cl)cc(Cl)c2oc1=O	?	-3.4%	15.7%
O=C(O)c1cc2c(ccc3ccccc32)oc1=O	10µM*	?	10.1%
O=[N+]([O-])c1cccc(/C=C/c2nc(C=Nc3ccccc3)c(O)o2)c1	12.6µM*	0.4%	2.4%
CC1CCc2onc(C(=O)N3CCN(c4cccc(C(F)(F)F)c4)CC3)c2C1 (stereo not given)	11.0%	-3.5%	.
O=C(COC(=O)c1cc([N+](=O)[O-])ccc1NCc1ccccc1)NC1CCCc2ccccc21 (stereo not given)	25.1µM*	1.6%	3.4%
COc1ccc(NC(=O)c2ccc(CNS(=O)(=O)c3ccc4c(c3)C(C)(C)C(=O)N4C)cc2)cc1	-6.0%	2.7%	.
CCn1c(O)c(/C=C2\C=Nc3ccccc32)sc1=O	.	.	-5.6%
O=C(Nc1cccc(-c2nc3ccccc3[nH]2)c1)c1c(F)cccc1F	?	-7.1%	.
Cc1cccc(NC(=O)COC(=O)CNC(=O)C2CCCCC2)c1	7.94µM*	7.08µM*	0.1%
CC(=O)c1ccc(NC(=O)c2ccc(-c3nc(CSc4ccc(C)cc4)c(C)o3)cc2)cc1	?	-2.2%	.
COc1cc(/C=C/C(=O)c2ccc(NS(=O)(=O)c3ccc(C)cc3)cc2)ccc1OC(F)F	10µM*	-2.3%	12.1%
O=C(Nc1nnc(-c2ccccc2F)s1)Nc1ccccc1F	.	.	4.7%
CCn1c(O)c(/C=C2\C=Nc3ccccc32)sc1=Nc1ccc(C)cc1	15.8µM*	3.5%	4.2%
O=C(NCc1ccc(-c2nc3ccccc3s2)cc1)c1cc2ccccc2o1	12.6µM*	-2.7%	7.7%
CC(Oc1ccc(Cl)cc1Cl)C(=O)Nc1ccc(S(=O)(=O)Nc2cnc3ccccc3n2)cc1 (stereo not given)	-1.6%	22.4µM*	21.5%
COc1ccc(CNC(=O)c2sc3nc4n(c(=O)c3c2C)CCCCC4)cc1	0.8%	-2.4%	.
Cc1cc2cc(CNC(=O)c3ccc4c(c3)OCO4)ccc2n1C	20µM*	-2.4%	-28.8%
Cc1ccccc1Nc1nc(Nc2ccccc2C)nc(SC2=NCCS2)n1	?	3.7%	0.9%
N#CC1=C(N)SC(N)=C(C#N)C1c1cccc(Oc2ccccc2)c1	25.1µM*	-18.1%	?
COc1ccccc1CNc1cc(-c2ccccc2)nc2nncn12	-22.2%	-6.4%	.
C=CCBr	-2.0%	4.2%	.
Cc1ccc(C)c(Cn2c(=O)n(C(C)C)c(=O)c3oc4ccccc4c32)c1	-6.4%	0.0%	.
CC(C)(C)C(=O)OCOP(=O)(OCOC(=O)C(C)(C)C)C(C)(Oc1ccc(O)cc1)P(=O)(OCOC(=O)C(C)(C)C)OCOC(=O)C(C)(C)C	?	3.5%	-7.8%
SMILES	Cruzain noTriton	Cruzain Triton	FBPA Giardia inh
Cc1cc(C)c(S(=O)(=O)OC[C@H]2C=CC[C@@H](CCC[C@H]3O[C@H](C(=O)OC(C)C)CC[C@@H]3C)O2)c(C)c1	-2.8%	1.7%	-0.1%
CCn1c2ccccc2c2cc(NC(=O)Cc3ccc(S(=O)(=O)N4CCOCC4)s3)ccc21	15.8µM*	-2.1%	-5.2%
COc1ccc(CNC(=O)c2ccc3c(c2)NC(=O)C(CS(=O)(=O)Cc2ccccc2Cl)N3)cc1 (stereo not given)	5.1%	-0.9%	.
CCc1ccc(S(=O)(=O)Nc2ccc(O)c3c(=O)cc(-c4ccccc4Cl)oc23)cc1	.	.	-1.7%
O=[As](O)(O)c1ccc(NCc2ccccc2)cc1	3.0%	2.4%	.
C=CCn1c2ccccc2c2nnc(SCCN3CCCCC3)nc21	.	.	8.5%
CCOc1cc(-c2ccc(OC(=O)c3ccc(Cl)cc3)c(OC)c2)cc(=O)c2c(C)oc(C)c12	?	-10.3%	.
Nc1ccc(N2CCN(c3cccc(Cl)c3)CC2)cc1	15.8µM*	-5.9%	-15.9%
COC(=O)CCCC(=O)O	17.1%	3.9%	.
